ROMK primary: modulators of human ROMK potassium channel | P48048 | Tet-inducible ROMK, thallium flux fluorescence; actives lie on both sides | B-score at 10 µM | 2% of 130,000 active | AID 1918;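 active = signal ratio slope over the read window, or its plate-corrected B-score, at least 3 SD from the plate mean, either direction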;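 also: B-score of the F/F0 ratio slope over 7 to 12 s after thallium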
Cl transport mod: modulators of human KCC2 chloride dependent transport. Q9H2X9. KCC2 cells, thallium flux FluoZin-2 fluorescence. B-score of Tl+ flux slope (higher = more flux/activation; lower = inhibition) at 10 µM. 2.2% of 190,000 active;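 active = thallium flux slope and its plate-corrected score both differing from the plate sample mean at a set confidence after two filtering rounds, in either direction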;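 also: slope of fluorescence scaled to starting intensity during 10 to 20 s after thallium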
Target sequence (Q9H2X9 whole entry, looked up): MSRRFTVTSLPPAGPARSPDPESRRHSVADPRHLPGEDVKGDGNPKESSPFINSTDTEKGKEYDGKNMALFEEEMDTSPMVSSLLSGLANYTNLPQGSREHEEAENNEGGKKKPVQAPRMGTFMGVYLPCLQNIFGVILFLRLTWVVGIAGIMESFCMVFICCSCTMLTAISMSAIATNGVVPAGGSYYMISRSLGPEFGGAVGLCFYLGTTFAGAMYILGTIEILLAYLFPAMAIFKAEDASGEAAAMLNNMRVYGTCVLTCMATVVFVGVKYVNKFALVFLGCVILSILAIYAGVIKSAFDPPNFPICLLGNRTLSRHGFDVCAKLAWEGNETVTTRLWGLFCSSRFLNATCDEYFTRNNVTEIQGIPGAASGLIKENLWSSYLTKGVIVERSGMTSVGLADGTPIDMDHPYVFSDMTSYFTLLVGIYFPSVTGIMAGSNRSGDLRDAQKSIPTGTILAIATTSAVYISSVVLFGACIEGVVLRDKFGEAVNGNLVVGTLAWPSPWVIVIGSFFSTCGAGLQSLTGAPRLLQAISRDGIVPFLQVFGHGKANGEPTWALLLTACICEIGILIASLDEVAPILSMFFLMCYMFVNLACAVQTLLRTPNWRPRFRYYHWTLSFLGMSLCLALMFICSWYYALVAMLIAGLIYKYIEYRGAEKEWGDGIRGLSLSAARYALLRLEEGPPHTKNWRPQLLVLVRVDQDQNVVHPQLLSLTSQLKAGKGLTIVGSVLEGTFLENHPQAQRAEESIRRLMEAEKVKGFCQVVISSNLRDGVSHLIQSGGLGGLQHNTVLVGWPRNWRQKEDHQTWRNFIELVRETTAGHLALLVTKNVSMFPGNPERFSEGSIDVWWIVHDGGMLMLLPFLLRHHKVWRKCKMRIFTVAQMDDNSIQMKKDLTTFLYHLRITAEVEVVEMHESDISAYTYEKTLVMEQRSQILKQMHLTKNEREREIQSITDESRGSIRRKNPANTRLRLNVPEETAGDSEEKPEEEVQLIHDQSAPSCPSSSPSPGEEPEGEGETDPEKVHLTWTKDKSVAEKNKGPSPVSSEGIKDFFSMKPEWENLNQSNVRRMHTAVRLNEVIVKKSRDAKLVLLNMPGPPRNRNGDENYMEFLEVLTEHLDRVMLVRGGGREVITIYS
WT yeast gro inh: growth inhibition of WT yeast, mitochondrial fusion screen; inhibition, % at 10 µM; mitochondrial fusion phenotypic screen, WT strain; 2.1% of 190,000 active; in the data active = inhibition above about 58%; tested in S. cerevisiae
m-calpain inh: blocks pig calpain II enzyme activity; inhibition, % at 16 µM; AID 1236; purified calpain II, fluorogenic peptide substrate, 30 min; 0.37% of 220,000 active;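 active = inhibition above about 50%, limit read from the data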
Lmaj promast: inhibitors of Leishmania major promastigote growth | Leishmania major promastigotes, resazurin fluorescence viability | 9% of 200,000 active | inhibition, % at 10 µM; in the data active = inhibition above about 50%;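 also: promastigotes grown with compound for 44 hours at 28 °C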
The depositor's hits bear a star; i = inactive; nt = not tested or not shown. In the library only some 12% were active in any assay of this set; here they are far more common.

SMILES	ROMK primary	Cl transport mod	WT yeast gro inh	m-calpain inh	Lmaj promast
S=C1NCCN1	nt	0.93	4	9	-2
O=C(C(=O)N1CCOCC1)c1cn(Cc2ccc(F)cc2)c2ccccc12	nt	-0.088	nt	-13	nt
O=C1NC(=O)C(=Cc2ccc(N3CCOCC3)o2)C(=O)N1	nt	0.069	-14	-5	-6
Cc1c(C(c2ccc(Br)cc2)c2c(O)c3ccccc3oc2=O)c(=O)n(-c2ccccc2)n1C (stereo not drawn)	-0.34	0.27	18	-55	0
CCN(CC)CCNC(=O)c1c(O)c2ccccc2n(Cc2ccccc2)c1=O	nt	nt	5	-5	89*
COC(=O)C(O)(c1ccc(N(C)C(=O)OC(C)C)cc1)C(F)(F)F (stereo not drawn)	nt	0.69	-13	-13	92*
O=C(Cc1ccc([N+](=O)[O-])cc1)N1CCN(Cc2ccc3c(c2)OCO3)CC1	-0.9	-0.0091	nt	3	nt
CN(C)P(=O)(C(Cl)=C(N1CCCCC1)N1CCCCC1)N(C)C	nt	-0.62	15	-6	19
C=CCn1c(O)c(C(C)=Nc2cc(OC)ccc2OC)c(=O)[nH]c1=O	nt	-0.055	20	-12	5
CCOP(=O)(OCC)c1ccc(O)cc1	0.62	0.97	5	-21	-1
C=CCn1c(O)c(C(CC)=Nc2ccc(N(CC)CC)cc2)c(=O)[nH]c1=O	0.041	nt	-17	-4	26
CSc1nnc(OC(=O)N(C)C)n1-c1ccc(Cl)cc1	nt	0.27	nt	1	nt
Cc1nn(Cc2ccc(Cl)cc2Cl)c(Cl)c1C(=O)O	-0.029	-1.1	-12	-3	-8
CN1C(=O)C(=Cc2ccccc2OCc2ccccc2Cl)C(=O)N(C)C1=O	nt	-0.32	-22	-16	66*
CCOC(=O)c1nc2ccccc2c(=O)n1-c1cccc(C)c1	1.1*	1.4	9	18	-5
O=C1C2CCN(CC2)C1Cc1ccc(OCc2ccccc2)cc1 (stereo not drawn)	-0.98	-0.5	22	12	100*
CCCCCc1cc(O)c2c3c(c(=O)oc2c1)CN(C)CC3	-0.4	0.61	49	-151	99*
Cc1nn(Cc2ccccc2)c(C)c1C(=O)NCc1ccccc1	0.22	nt	-17	-3	-2
CCN(CC)CCCNC(=O)c1c(O)c2ccccc2n(Cc2ccccc2)c1=O	-1.2	0.98	5	8	100*
N#CCCn1cc(C(=O)NCc2ccccc2)c(-c2ccccc2)n1	-0.27	0.39	-7	-23	-4
CCOC(=O)c1c(-n2c(C)cc(C=C3C(=O)NC(=S)NC3=O)c2C)sc2c1CCCC2	nt	nt	78*	-332	100*
Nc1c(C(=O)NCc2ccco2)c2nc3ccccc3nc2n1Cc1ccc(F)cc1	-1.6	-1.5	2	i	59*
c1ccc2c(c1)CSc1ccccc1C2C1=NCCN1 (stereo not drawn)	nt	0.29	2	9	-2
COCc1c(CN)cnc(C)c1N	nt	0.86	-18	-26	0
O=C(c1cc(C(=O)NCc2ccccc2)c(=O)n(Cc2ccccc2)c1)c1cc(Br)ccc1O	0.33	-0.84	26	-51	99*
SMILES	ROMK primary	Cl transport mod	WT yeast gro inh	m-calpain inh	Lmaj promast
COc1ccc(Cn2c(O)c(C=NCCN3CCOCC3)c(=O)[nH]c2=O)cc1	0.078	9.1*	-18	4	-7
CCSc1cc(C2C(C#N)=C(N)Oc3n[nH]c(C)c32)c(C)o1 (stereo not drawn)	nt	-0.69	3	10	94*
CCn1c(NN=O)nc2ccccc21	nt	5.5	3	-29	53*
CCN(CC)c1ccc(/C=C/[N+](=O)[O-])cc1	nt	i	38	-5	69*
Cc1ccc(OCC(=O)Nc2ccc(Cl)cc2C(=O)c2ccccc2)cc1	-0.42	-0.39	2	9	25
CCCCn1c(O)c(/C=C2/C=CC=N2)c(=O)[nH]c1=O	nt	-1.4	nt	-4	nt
CCOC(=O)c1c(C)n(Cc2ccccc2)c2ccc(O)cc12	-0.086	0.39	-20	2	-1
Cc1ccnc(-n2c(C)cc(C=C3C(=O)N(C)C(=S)N(C)C3=O)c2C)c1	nt	nt	-3	-85	51*
Cc1ccc(O)c(C(=O)c2cc(C(=O)NCc3ccccc3)c(=O)n(Cc3ccccc3)c2)c1	nt	-0.06	6	10	78*
